Data published in PubChem BioAssay (NCI).
Compounds without any hit were thinned out: in the full panel of roughly 83,000, 20% have a hit.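 Results are percent growth after 48 hours of single-concentration exposure. 100 means growth as in untreated cells, lower positive values show inhibition; negative values down to -100 show cell death.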 A number with no mark means an inactive call. Calls of active or inactive are those of the source. The calls were made as follows: active = growth percent below 10; inactive = the rest.

What was measured:
Experiment in all cases: NCI-60 one-dose screen, 48 h (100 = growth as untreated, 0 = no growth, -100 = all killed)
Conditions in all cases: 10 µM unless noted
HCT-15 colon = tested on: HCT-15 colon
HT29 colon = tested on: HT29 colon
SNB-75 CNS = tested on: SNB-75 CNS
SNB-19 CNS = tested on: SNB-19 CNS
U251 CNS = tested on: U251 CNS
PC-3 prostate = tested on: PC-3 prostate
SK-MEL-5 melanoma = tested on: SK-MEL-5 melanoma
LOX IMVI melanoma = tested on: LOX IMVI melanoma
SK-MEL-28 melanoma = tested on: SK-MEL-28 melanoma
SK-MEL-2 melanoma = tested on: SK-MEL-2 melanoma
EKVX NSCLC = tested on: EKVX NSCLC
SN12C renal = tested on: SN12C renal
UO-31 renal = tested on: UO-31 renal
TK-10 renal = tested on: TK-10 renal
ACHN renal = tested on: ACHN renal
CAKI-1 renal = tested on: CAKI-1 renal
A498 renal = tested on: A498 renal
CCRF-CEM leukemia = tested on: CCRF-CEM leukemia
MOLT-4 leukemia = tested on: MOLT-4 leukemia
UACC-62 melanoma = tested on: UACC-62 melanoma

Structure (SMILES)	growth (HCT-15 colon)	growth (HT29 colon)	growth (SNB-75 CNS)	growth (SNB-19 CNS)	growth (U251 CNS)	growth (PC-3 prostate)	growth (SK-MEL-5 melanoma)	growth (LOX IMVI melanoma)	growth (SK-MEL-28 melanoma)	growth (SK-MEL-2 melanoma)	growth (EKVX NSCLC)	growth (SN12C renal)	growth (UO-31 renal)	growth (TK-10 renal)	growth (ACHN renal)	growth (CAKI-1 renal)	growth (A498 renal)	growth (CCRF-CEM leukemia)	growth (MOLT-4 leukemia)	growth (UACC-62 melanoma)
NC(=O)c1c(NC(=O)COC(=O)Cc2ccccc2F)sc2c1CCC2	104%	117%	106%	86.6%	101%	100%	91.1%	110%	97.2%	99.9%	101%	109%	72.6%	124%	109%	99%	117%	108%	86.6%	–
Cc1cccc(C[C@H](NC(=O)Nc2ccc(Cl)cc2F)C(=O)N[C@@H]2C(=O)N3C[C@H](O)C[C@H]3C(=O)N3CCN(C)C[C@H]3C(=O)N[C@@H](C)C(=O)N3C[C@H](C)C[C@H]3C(=O)O[C@H]2C)c1	105%	36%	18.8%	22.5%	23.5%	19.6%	40.7%	40.9%	–	34.4%	71.4%	20.5%	83.6%	81.4%	102%	59.1%	23.7%	57.2%	43.4%	28.3%
CC1Cc2c(ncnc2-n2cnc3ccccc32)N(C)c2ccccc21 (stereo not given)	21.6%	0.852% (active)	43%	31.5%	23.7%	25.6%	20.8%	44.9%	70.4%	-6.66% (active)	48.6%	35.5%	46.4%	50%	55.7%	33.6%	-2.09% (active)	13%	23.2%	–
OC(c1ccc(Cl)cc1)(c1ccc(Cl)cc1)C(O)(c1ccc(Cl)cc1)c1ccc(Cl)cc1	33.8%	24%	27.8%	40.5%	46.6%	33.5%	71.7%	11.2%	–	68.4%	49%	29.8%	25.7%	29.1%	61.8%	46.8%	64.4%	32.8%	22.7%	50.8%
CCOc1cc(NC(=O)c2ccccc2)c(OCC)cc1N	111%	121%	106%	105%	106%	104%	107%	100%	118%	112%	113%	113%	102%	112%	–	102%	113%	107%	101%	–
C[n+]1c(-c2ccccc2)c2cc(N)ccc2c2ccccc21	101%	31.5%	-0.792% (active)	-2.68% (active)	11.6%	58.4%	0.275% (active)	40.2%	10.4%	19.6%	26.6%	4.79% (active)	89.9%	90.4%	95.7%	110%	126%	50.9%	–	–
COCc1nc2ccccc2[nH]1	97.7%	104%	95.8%	101%	98.3%	104%	99.5%	99.3%	98.8%	102%	93.9%	104%	87.3%	97.3%	99.9%	93.4%	104%	105%	93%	–
Cc1ccc(NC(=O)N[C@@H](Cc2cc(F)cc(F)c2)C(=O)N[C@@H]2C(=O)N3CCC[C@H]3C(=O)N3CCOC[C@H]3C(=O)N[C@@H](C)C(=O)N3C[C@H](C)C[C@H]3C(=O)O[C@H]2C)cc1	32.9%	32.4%	16.9%	21.5%	27.1%	19.1%	10.6%	38.3%	42.3%	40.7%	30.6%	18.4%	28.4%	60.7%	29.7%	16.5%	-3.1% (active)	58.3%	41%	–
O=C(CSc1nccc(Nc2ccc(S(=O)(=O)Nc3ccccn3)cc2)n1)c1ccc(Cl)cc1	99.9%	107%	101%	97.1%	93.9%	84.3%	70.8%	87.6%	118%	97.8%	101%	90.7%	71.3%	109%	89.8%	83%	115%	-44.8% (active)	81.4%	–
c1coc2occoc=2o1	102%	106%	97.4%	107%	101%	96.8%	97.2%	102%	112%	105%	106%	89.2%	92.5%	103%	102%	101%	107%	98.9%	114%	–
O=S(=O)(/N=c1/n(-c2ccccc2)nc2n1CCN2C1=NCCN1)c1ccc(-c2ccccc2)cc1	99.4%	100%	85%	97.1%	92.7%	93.8%	90.6%	93%	105%	115%	95.9%	93.6%	84.4%	108%	101%	92%	82.9%	94.7%	95.1%	–
CC[C@]12C=CCN3CC[C@@]4(c5ccc(OC)cc5N(C)[C@H]4[C@@](O)(C(=O)OC)[C@@H]1OC(=O)CCC(=O)O[C@H]1CC[C@H]4[C@@H]5CCC6=CC(=O)CC[C@@H]6[C@H]5CC[C@]14C)[C@@H]32	14.5% [100 µM]	-21.8% [100 µM] (active)	-27.2% [100 µM] (active)	21.7% [100 µM]	10.8% [100 µM]	11.3% [100 µM]	-95.3% [100 µM] (active)	-29.5% [100 µM] (active)	-7.77% [100 µM] (active)	-79.8% [100 µM] (active)	16.1% [100 µM]	7.65% [100 µM] (active)	-7.86% [100 µM] (active)	12.4% [100 µM]	-0.641% [100 µM] (active)	6.42% [100 µM] (active)	-15.8% [100 µM] (active)	5.61% [100 µM] (active)	–	–
CCOC(=O)c1nn(C2CCCCO2)c2ccc(NC(=O)CN3CCOCC3)cc12 (stereo not given)	106%	116%	80.7%	98.8%	97.9%	107%	102%	98.2%	109%	108%	100%	101%	86.6%	109%	99.6%	84.2%	99.9%	1.49% (active)	96.1%	–
O=C1C(Cl)=C(Nc2ccc3cn[nH]c3c2)C(=O)c2ccccc21	-84.1% (active)	-66.9% (active)	-84.5% (active)	76.5%	-93.2% (active)	-42% (active)	-99.5% (active)	-87.5% (active)	–	-28.6% (active)	-64.7% (active)	-42.9% (active)	-97.7% (active)	19.8%	41.1%	-94.4% (active)	93%	-43.8% (active)	-38.4% (active)	-97.9% (active)
Nn1c(Nc2ccc(S(=O)(=O)Nc3ncccn3)cc2)nnc(/C=C/c2c(O)ccc3ccccc23)c1=O	91.3%	105%	92.2%	96.8%	85.8%	75.4%	88.2%	84.3%	112%	89.2%	90.9%	96.8%	58.6%	120%	91.9%	98.4%	93.2%	79.3%	–	–
CCN(CC)c1cc(N)c(Cc2c(N)cc(N(CC)CC)cc2Cl)c(Cl)c1	91.7%	27.6%	8.86% (active)	35.1%	21.6%	38.4%	-27.8% (active)	37.7%	53.2%	41.6%	31.9%	21.8%	68.5%	82.1%	80.2%	65.7%	76.7%	51.5%	40.8%	–
